Values joined by “and” are separate entries in the source; they are usually repeats but may differ in a detail not shown here. Equal entries are not always repeated. In all, about 390,000 compounds went through this assay and about 820 (0.21%) were called active. Roughly 3% stayed inconclusive and do not appear here. Calls follow the shape of the dose curve; as a rule, active = well fitted inhibition curve with a large enough effect; inconclusive = small, poorly fitted or top-dose-only effect, or another doubt; inactive = no such curve, though single readings can be large or run the other way. The entries come from a sample that favours actives as a whole. A call without a number means that no potency is given here. A structure can be active in one record and inactive in another.
Potency is read from the fitted curve at half-maximal effect.

Chain of Histone acetyltransferase KAT2A (Homo sapiens) (Q92830 whole entry, looked up): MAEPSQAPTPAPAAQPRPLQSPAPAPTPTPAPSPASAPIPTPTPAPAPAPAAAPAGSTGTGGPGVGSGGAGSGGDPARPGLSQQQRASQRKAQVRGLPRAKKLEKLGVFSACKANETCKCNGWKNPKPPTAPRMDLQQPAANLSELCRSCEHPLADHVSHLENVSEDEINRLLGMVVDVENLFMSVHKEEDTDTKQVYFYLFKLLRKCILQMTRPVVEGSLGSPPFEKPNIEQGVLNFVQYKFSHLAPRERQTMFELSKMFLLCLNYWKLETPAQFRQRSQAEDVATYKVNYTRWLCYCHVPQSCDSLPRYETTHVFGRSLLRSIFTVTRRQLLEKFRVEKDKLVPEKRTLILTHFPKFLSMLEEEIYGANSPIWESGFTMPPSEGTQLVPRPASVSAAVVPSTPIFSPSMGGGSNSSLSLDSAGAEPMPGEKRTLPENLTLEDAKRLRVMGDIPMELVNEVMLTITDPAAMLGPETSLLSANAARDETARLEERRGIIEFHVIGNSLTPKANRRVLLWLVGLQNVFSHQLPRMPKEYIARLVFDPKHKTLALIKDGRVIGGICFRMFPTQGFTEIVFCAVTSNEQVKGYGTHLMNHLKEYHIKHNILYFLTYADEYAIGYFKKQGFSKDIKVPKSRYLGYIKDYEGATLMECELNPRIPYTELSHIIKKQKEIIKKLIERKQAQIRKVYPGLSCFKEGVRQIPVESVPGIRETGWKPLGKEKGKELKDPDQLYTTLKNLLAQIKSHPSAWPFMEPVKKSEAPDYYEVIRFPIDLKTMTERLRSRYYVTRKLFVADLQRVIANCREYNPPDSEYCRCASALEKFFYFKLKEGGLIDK

This assay has as its target Histone acetyltransferase KAT2A (Homo sapiens) (UniProt Q92830). Description: qHTS Assay for Inhibitors of GCN5L2. Conditions: GCN5L2 HAT assay, ThioGlo1 CoA-SH fluorescence; series mostly up to 58.9 µM. In short, it runs like this: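 Compounds, pin-transferred from DMSO stocks, meet 20nM GCN5L2 for 15 min before the reaction begins with H3(1-25) peptide (75uM) and acetyl-CoA (70uM). Thiol-reactive ThioGlo1 reports CoA release over 20 min at room temperature.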
On the technique in general: Quantitative high-throughput screening tests each substance at several concentrations.
Turning to `Cc1ccnc(-n2sc3ccccc3c2=O)n1`, the Potency is 3.16 µM (active).

Consider `CC1CC2C3CCC4=CC(=O)C=C[C@]4(C)[C@@]3(F)[C@@H](O)C[C@]2(C)[C@@]1(O)C(=O)CO` (some centres not stated), for which the Potency entry is “inactive”.

Turning to `CO[C@@]12[C@@H](COC(N)=O)C3=C(C(=O)C(C)=C(N)C3=O)N1C[C@@H]1N[C@@H]12`, the Potency result is “inactive”.

Consider `O=C1NS(=O)(=O)c2ccccc21`, for which the Potency result was “inactive”.

For the compound `Cc1ccc(C)n1C(Cc1ccccc1)C(=O)O` (configuration not stated), the Potency is 22.4 µM (active).

As for `CCOC(=O)Cn1c(=O)sc2cccc(Cl)c21`, the Potency entry was “inactive”.

In the case of `COc1ccccc1-c1nc(NCc2cccs2)c2ccccc2n1`, the Potency result is “inactive”.

Turning to `Cc1cccc(CNc2cc(-c3ccccc3Cl)ncn2)c1`, the Potency entry is “inactive”.

Turning to `OCC(CO)NC1C[C@](O)(CO)[C@@H](O)[C@H](O)[C@H]1O` (some centres not stated), the Potency result was “inactive”.

`COc1cccc(Cn2c(=O)cnc3cncnc32)c1`: the Potency result is “inactive”.

As to `Nc1ncnc2c1c(I)cn2[C@@H]1C[C@H](N)[C@@H](O)[C@H]1O`, the Potency entry was “inactive”.

Regarding `CCOC(=O)C1=C(C)Nc2sc(C(=O)c3ccc(Br)cc3)c(N)c2C1c1ccc(C(=O)OC)cc1` (configuration not stated), the Potency entry was “inactive”.

Take `CCNc1ncc2nc(CCc3ccccc3)c(=O)n(-c3ccc(OC)cc3)c2n1`: the Potency entry is “inactive”.

As to `O=C(c1cc(C(F)(F)F)cc(C(F)(F)F)c1)N1CCC2(CCCN(c3ccccn3)C2)CC1`, the Potency result was “inactive”.

With H-EHIPA-OH, the Potency entry is “inactive”.

In the case of `O=C(Nc1ccccc1)N[C@H]1C[C@H](C(=O)O)Nc2cc(Cl)cc(Cl)c21`, the Potency result is “inactive”.

For the compound `Nc1nc2nc(Cl)[nH]c2c(=O)[nH]1`, the Potency result was “inactive”.

As to `O=C(O)CCCCC(=O)O`, the Potency entry was “inactive”.

Regarding `C=C(C)C1CC=C(CO)CC1` (configuration not stated), the Potency entry is “inactive”.

Consider `CS(=O)(=O)N1CCC2(CC1)CN(Cc1ccccc1)C2`, for which the Potency entry is “inactive”.

With `CCCCCCCCCc1ccc(OCCOCCOCCOCCOCCOCCOCCOCCOCCO)cc1`, the Potency result is “inactive”.

In the case of `O=C1C(c2ccccn2)=[N+]([O-])c2ccccc21`, the Potency entry is “inactive”.

With `O=C(c1cccnc1)N(c1cc2sc(=O)oc2c2ccccc12)S(=O)(=O)c1ccccc1`, the Potency is 31.6 µM (active).

`O=C(Cc1ccc(S(=O)(=O)N2CCOCC2)s1)N1CCN(c2ccc(C(F)(F)F)cc2[N+](=O)[O-])CC1`: the Potency result was “inactive”.

On to `COCCn1c(=O)c(-c2ccccc2)nc2cnc(N3CCOCC3)nc21`, for which the Potency entry is “inactive”.

Regarding `CC(C)(C)C(=O)Nc1ccc(-c2cn3cccnc3n2)cc1`, the Potency result was “inactive”.

`COc1ccc(-c2nc3cnc(OC)nc3n(Cc3ccc(F)cc3)c2=O)cc1`: the Potency entry was “inactive”.

With `O=Cc1c(Nc2ccccc2Cl)nc2ccccn2c1=O`, the Potency was 22.4 µM (active).

Regarding `FC(F)(F)C1CCCN(c2nsc3ccccc23)C1` (configuration not stated), the Potency was 2.82 µM (active).

As to `O=c1c(CCc2ccccc2)nc2cnc(N3CCNCC3)nc2n1Cc1cccs1`, the Potency result was “inactive”.

Take `CCOC(=O)C1C/C(=C\C(C)=O)c2cccc(C(F)(F)F)c2O1` (configuration not stated): the Potency entry is “inactive”.

For the compound `CC(C)(O)c1ccccc1CC[C@H](SCC1(CC(=O)O)CC1)c1cccc(/C=C/c2ccc3ccc(Cl)cc3n2)c1`, the Potency was 20 µM (active).

For the compound `COc1cc(OC)cc(C(=O)NC(=S)N2CCN(c3ccc(C(F)(F)F)cc3[N+](=O)[O-])CC2)c1`, the Potency was 2 µM (active).

Turning to `CN1CCN2c3ccccc3Cc3ccccc3[C@@H]2C1`, the Potency result was “inactive”.

On to `COc1c2c(cc3occ(-c4ccc5c(c4)OCO5)c(=O)c13)OC(C)(C)C=C2`, for which the Potency entry is “inactive”.

Regarding `O=c1c(CCc2ccccc2)nc2cncnc2n1C1CC1`, the Potency result is “inactive”.

Consider `CC(C)C(NS(=O)(=O)c1ccc(-c2ccc(Br)cc2)cc1)C(=O)O` (configuration not stated), for which the Potency result was “inactive”.

As for `CC(N)(C(=O)O)c1ccc(-c2nn[nH]n2)cc1` (configuration not stated), the Potency result was “inactive”.

In the case of `CC1OC(OCC2OC(Oc3c(-c4ccc(O)c(O)c4)oc4cc(O)cc(O)c4c3=O)C(O)C(O)C2O)[C@@H](O)C(O)C1O` (some centres not stated), the Potency result is “inactive”.

Turning to `COc1cc2c(cc1OC)[C@@H](Cc1cc(OC)c(OC)c(OC)c1)[N+](C)(CCCOC(=O)CC/C=C/CCC(=O)OCCC[N+]1(C)CCc3cc(OC)c(OC)cc3[C@H]1Cc1cc(OC)c(OC)c(OC)c1)CC2` (some centres not stated), the Potency result was “inactive”.

For the compound `CC1=C(/C=C/C(C)=C/C=C/C(C)=C/C=C/C=C(C)/C=C/C=C(C)/C=C/C(=O)[C@]2(C)C[C@@H](O)CC2(C)C)C(C)(C)C[C@H](O)C1`, the Potency entry is “inactive”.

As to `Nc1nc2[nH]c(=O)c(=O)[nH]c2c(=O)[nH]1`, the Potency result is “inactive”.

On to `C=CC(=O)c1ccc2ccccc2c1`, for which the Potency result was “inactive”.

Take `FCOC(C(F)(F)F)C(F)(F)F`: the Potency entry was “inactive”.

For `CC1O[C@@H](Oc2c(-c3ccc(O)c(O)c3)oc3cc(O)cc(O)c3c2=O)C(O)C(O)C1O` (some centres not stated), the Potency result was “inactive”.

For the compound `CC(=O)N(c1ccc2oc(=O)sc2c1)S(=O)(=O)c1ccc(C)cc1`, the Potency result is “inactive”.

As to `CCCCOC(=O)Cn1c(=O)n(CC(=O)OCCCC)c2cc(C)ccc21`, the Potency was 31.6 µM (active).

`COc1ccccc1CNc1ncnc2ccc(-c3c(C)noc3C)cc12`: the Potency result was “inactive”.

Take `CC[C@H](C)[C@H](NC(=O)[C@@H](N)CCC(=O)O)C(=O)N[C@@H](CC(C)C)C(=O)N[C@@H](CC(=O)O)C(=O)N[C@H](C(=O)N1CCC[C@H]1C(=O)N[C@@H](CO)C(=O)N[C@H](C(=O)O)[C@@H](C)O)C(C)C`: the Potency result was “inactive”.

Consider `COc1ccc(NC(=O)COCc2cc(-c3ccco3)on2)cc1`, for which the Potency entry was “inactive”.

For the compound `Cc1ccccc1NC(=O)c1cnn(-c2ccccc2)c1NC(=O)c1ccco1`, the Potency entry was “inactive”.

`Cc1ccc(Cl)cc1NC(=O)C(C)n1nnc2sc(-c3ccccc3)cc2c1=O` (configuration not stated): the Potency is 31.6 µM (active).

Turning to `CCOC(=O)C(Cc1ccc(N)cc1)N1C(=O)c2ccccc2C1=O` (configuration not stated), the Potency result was “inactive”.

Regarding `CC(C)C1=CC2=CC[C@@H]3[C@](C)(CO)CCC[C@]3(C)C2CC1` (some centres not stated), the Potency entry was “inactive”.

As for `COCCNc1ncnc2ccc(-c3cccnc3)cc12`, the Potency entry was “inactive”.

Turning to `CC(C)=CC1C(C(=O)O)C1(C)C` (configuration not stated), the Potency result is “inactive”.

Consider `Cc1ccc(S(=O)(=O)N2CCN(C(=O)c3ccccc3-c3nc4ccccc4s3)CC2)c(C)c1`, for which the Potency result is “inactive”.

For the compound `Cc1ccc(CC2(O)CCN(CCOc3ccc(O)cc3)CC2)cc1`, the Potency entry was “inactive”.

In the case of `C#CCCCCCCCCCCCCCCCC(=O)O`, the Potency result was “inactive and 11.2 µM (active)”.

Turning to `O=C(c1csnn1)N1CCC[C@@]2(CCN(c3cccc(-c4ccccc4)c3)C2)C1`, the Potency result was “inactive”.

With `N#Cc1cccc(-c2nc3cnc(N4CCNCC4)nc3n(C3CC3)c2=O)c1`, the Potency is 28.2 µM (active).

Turning to `Cn1cc(-c2nc3cnc(N4CCNCC4)nc3n(CCc3ccccc3)c2=O)c2ccccc21`, the Potency result is “inactive”.

For the compound `NC(=O)c1sc(-c2ccsc2)cc1N`, the Potency entry is “inactive”.

Regarding `O=c1c(O)c(-c2ccc(O)cc2)oc2ccccc12`, the Potency entry was “inactive”.

Consider `Cc1ccc(-c2nn(-c3ccccc3)cc2/C=C2\SC(=S)N(CCCCCC(=O)O)C2=O)o1`, for which the Potency is 25.1 µM (active).

For `NCCCCC(N)C(=O)O` (configuration not stated), the Potency result is “inactive”.

In the case of `O=C(c1ccncc1)N1CCC2(CCN(Cc3cc(C(F)(F)F)cc(C(F)(F)F)c3)CC2)CC1`, the Potency entry was “inactive”.

On to `Nc1nc2c(nc(Cl)n2C2OC(CO)C(O)C2O)c(=O)[nH]1` (configuration not stated), for which the Potency entry is “inactive”.

Consider `C[C@@H]1C(c2ccc(F)cc2)=NN(c2ccc(Br)cc2)[C@H]1C(=O)N1CCOC1=O`, for which the Potency entry was “inactive”.

For `CC(C)=CCN1CCC2(CCc3ccccc32)CC1`, the Potency entry was “inactive”.

Turning to `COc1ccc(CCCOC(Cn2ccnc2)c2ccc(OC)cc2)cc1` (configuration not stated), the Potency result is “inactive”.

For the compound `COc1ccc(S(=O)(=O)N2CCN(c3ccc(F)cc3)CC2)cc1-c1noc(C)n1`, the Potency result is “inactive”.

Regarding `O=C(CN(c1cc(C(F)(F)F)ccc1Cl)S(=O)(=O)c1ccccc1)NCc1cccnc1`, the Potency entry was “inactive”.

For the compound `FC(F)(F)Oc1ccc(-c2cn3cccnc3n2)cc1`, the Potency result is “inactive”.

Take `COc1ccc(C(=O)N2CCC3(CCCN(C(c4ccccc4)c4ccccc4)C3)CC2)cc1`: the Potency entry is “inactive”.

As for `O=C(/C=C/c1cccc(F)c1)NC1CC1`, the Potency result is “inactive”.

Consider `CCOc1ccc(NC(=O)c2ncoc2-c2ccco2)cc1`, for which the Potency entry was “inactive”.

These data come from PubChem BioAssay AID504327 (National Center for Advancing Translational Sciences (NCATS), 2011).
